DRD3 antagonist – qHTS of D3 Dopamine Receptor Antagonist: qHTS; D(3) dopamine receptor (Homo sapiens), P35462; D3R cells, DiscoveRx beta-arrestin luminescence, antagonist mode; stronger effect = lower value; max response, negative = inhibition, %; actives 2.5% (n = 360,000); in the data active means max response below about -50%; inconclusive means no clear call, values can overlap the other calls; further: on the % scale 0 is the no-effect control and ±100 the full control effect
Target sequence (P35462 whole entry, looked up): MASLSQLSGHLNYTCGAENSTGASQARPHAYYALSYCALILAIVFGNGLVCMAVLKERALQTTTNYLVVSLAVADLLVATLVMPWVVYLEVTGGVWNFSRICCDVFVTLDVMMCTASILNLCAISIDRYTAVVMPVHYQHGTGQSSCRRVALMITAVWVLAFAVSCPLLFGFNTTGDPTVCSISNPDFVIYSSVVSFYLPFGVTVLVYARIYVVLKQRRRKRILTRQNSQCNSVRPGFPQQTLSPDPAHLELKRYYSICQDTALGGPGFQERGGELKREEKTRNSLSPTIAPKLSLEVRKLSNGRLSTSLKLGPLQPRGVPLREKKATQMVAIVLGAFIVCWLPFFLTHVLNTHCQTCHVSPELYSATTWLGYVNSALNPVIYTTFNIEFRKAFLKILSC
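Cells plated overnight at 1500 cells/well, then exposed to library compounds with dopamine controls for 90 minutes at 37 degrees C. DiscoveRx reagent added for 30–60 minutes at room temperature; luminescence read, quantitative HTS format.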
IL-1B inflam inh – qHTS for Inhibitors of Inflammasome Signaling: IL-1-beta AlphaLISA Primary Screen | THP-1 LPS/ATP IL-1B secretion, AlphaLISA, 16 h; stronger effect = lower value | activity change, % at 57.5 µM | actives 4.7% (n = 360,000); in the data active means activity change below about -50%; inconclusive means mostly about -30% to -49%; further: on the % scale 0 is the no-effect control and ±100 the full control effect
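THP-1 cells pretreated 1 hr with compounds (up to 57.5 uM final), then stimulated with LPS (250 ng/mL final) plus ATP (1.25 mM final); secreted IL-1B measured by AlphaLISA after 16 hr, decreased signal indicating inhibition.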
DRD3 agonist – qHTS of D3 Dopamine Receptor Agonist: qHTS | AID 652048, 2013 | D(3) dopamine receptor (Homo sapiens), P35462 | max activation, % | actives 0.58% (n = 410,000) | D3R DiscoveRx beta-arrestin cells, luminescence, 90 min; in the data active means max activation above about 30%; further: 0% is about no effect
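Cells at 1500/well, incubated overnight, then treated with pinned compounds (dopamine as control) for 90 min at 37 degrees C. DiscoveRx reagent added for 30 - 60 minutes at room temperature; luminescence read.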
ATXN2 expr inh – Primary qHTS for Inhibitors of ATXN expression; HEK-293 ATXN2-luciferase reporter, luminescence, 24 h; Potency, µM (highest dose often 57 µM), for inactives: top-dose activity change, negative = inhibition, most hits filed as inhibitors; actives 0.72% (n = 360,000); AID 1745845, 2022; further: potency means the concentration at half of the fitted maximal effect; on the % scale 0 is the no-effect control and ±100 the full control effect; nearly all actives have a fitted effect of over 55% in size
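qHTS (up to 57 uM final) was run with 24 h compound exposure of reporter cells at 37 °C. Each well was multiplexed: SteadyGlo luminescence measured ATXN2-luciferase expression after a fluorogenic Gly-Phe-AFC viability readout (25 uM final).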
a7 integrin act – qHTS for Activators of Integrin-Mediated Alleviation for Muscular Dystrophy | alpha7betagal myoblasts, beta-gal FDG fluorescence, 48 h | Potency, µM (doses to about 38.3 µM), for inactives: top-dose activation, most hits filed as activators | actives 0.064% (n = 350,000) | AID 624291, 2012;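 further: potency means the concentration at half of the fitted maximal effect; 100% = response of the positive control SU9516; nearly all actives have a fitted effect of over 60% in size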
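alpha7betagal+/- myoblasts (passage 13, 250/well) treated 48 h at 37C with compounds at 1:260 dilution of DMSO stock. Lysed, then beta-galactosidase activity read as FDG fluorescence (ex 480/em 540) after 30 min, with pre-read for autofluorescence.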
S2 tox – Viability Counterscreen for Primary qHTS for Inhibitors of ATXN expression | S2 cells (HEK-293 line with an ATXN2-luciferase reporter) viability, CellTiter-Fluor protease fluorescence, 24 h | AID 651635, 2014 | Potency, µM (top dose mostly 56.7 µM), hits mostly cytotoxic | actives 0.49% (n = 400,000); further: potency means the concentration at half of the fitted maximal effect; nearly all actives have a fitted effect of over 40% in size
* marks the source's active call; other numbers are inactive results; i = inactive; ? = inconclusive; · = not tested or not shown; ! = a repeat was not active; [ ] = dose if it differs, or a comment. Rows were chosen to be rich in hits. Some 7% of all compounds tested hit in one or more screens of this group. Unless noted, the call rests on the fitted dose curve; in most records, active means well fitted curve in the direction sought with a large enough effect; inconclusive means small, poorly fitted or top-dose-only effect, or another doubt; inactive means no such curve, though single readings can be large; an effect the other way counts as inactive or inconclusive.

SMILES	DRD3 antagonist	IL-1B inflam inh	DRD3 agonist	ATXN2 expr inh	a7 integrin act	S2 tox
Cc1cc(-c2csc(N)n2)c(C)n1CCc1ccccc1	-19	-2	32*	-35%	-19%	i
O=C1N(Cc2cccc(Cl)c2)C[C@@H]2C[C@@H](c3cccn3-c3nccs3)N3CCC[C@@]123	-15	-82*	-4	?	-14%	i
c1ccc(CN2CCN(C3=Nc4cccc5cccc3c45)CC2)cc1	-6	-90*	-8	0%	-18%	i
CCOC(=O)C1CCCN(C(=O)c2cnn(-c3nccc(-c4cc(C)sc4C)n3)c2C)C1 (stereo not drawn)	·	·	·	·	·	i
Cc1ccnc(NC(=O)Nc2ccc(Br)cc2Cl)c1	-54*	-12	-14	-11%	9%	i
NC(=O)N=Nc1c2[nH]c3ccccc3nc-2c2ccccc12	73	-89*	11	?	-65%	?
Cc1oc(-c2ccc(Cl)cc2)nc1CS(=O)CC(=O)NCCCN1CCN(Cc2ccccc2)CC1 (stereo not drawn)	?	-80*	-10	?	-55%	?
O=C(Nc1ccc(F)cc1)c1cccc(N2C(=O)C3C4C=CC(C5CC45)C3C2=O)c1 (stereo not drawn)	-8	-75*	-5	-23%	20%	?
O=C(NCc1ccc(F)cc1)C(=O)NCC1OCCN1S(=O)(=O)c1cc(F)ccc1F (stereo not drawn)	0	-12	-3	·	4%	i
COCCN(C(=O)COC(=O)Cc1c(C)nc2ccccc2c1C)c1c(N)n(CC(C)C)c(=O)[nH]c1=O	0	32	-23	13%	-8%	i
CCOC(=O)C1CCN(C(=O)Cn2nc(C)n3nc(-c4ccc(OC)cc4)cc3c2=O)CC1	21	9	-3	·	-1%	i
CC(=O)Nc1ccc2c(c1)nc(CCN1CCC(C)CC1)n2C	?	-5	-42	10%	-10%	i
Nc1ncnc2c1ncn2[C@@H]1O[C@H](C(=O)N2CCC(F)(F)CC2)[C@@H](O)[C@H]1O	3	17	12	2%	·	i
O=C(CSc1ncc(CO)n1Cc1ccccc1)Nc1nc2ccccc2s1	·	·	-7	-23%	·	i
COC(=O)CP(=O)(c1ccccc1)c1ccccc1	-1	2	-11	-5%	26%	i
COCCCNCCCCOc1ccc(C)cc1[N+](=O)[O-]	-70*	-6	-34	-32%	-6%	i
Cc1cccc(NC(=O)CCC(=O)N/N=C/c2cc([N+](=O)[O-])ccc2O)c1	?	0	-11	?	24%	i
COC(=O)c1cnc(Nc2nc(C(N)COCc3ccccc3)cs2)nc1C(F)(F)F (stereo not drawn)	23	-25	0	-9%	·	i
COc1ccc(-c2ccc(-c3cc(=O)oc4cc(OC)c(OC)c(OC)c34)cc2)cc1OC	3	17	34*	5%	-7%	i
CC(C)[C@H](NC(=O)c1ccc(Cl)c([N+](=O)[O-])c1)C(=O)NCc1ccc(F)cc1	?	?	-14	-15%	29%	i
COc1ccc(O)c(-c2[nH]ncc2C(=O)c2ccccc2)c1	-57*	-10	-6	1%	19%	i
CC1(C(=O)NCc2ccc(C(F)(F)F)cc2)CCN1Cc1c(F)cccc1F (stereo not drawn)	-16	4	-15	-19%	·	i
COCc1cc(=O)[nH]c(SCCS(=O)(=O)c2ccc(Cl)cc2Cl)n1	-62*	-28	-8	20µM*	-18%	·
CN(C)CCCN(C(=O)/C=C/c1cccs1)c1nc2c(F)cccc2s1	?	-105*	-17	?	-69%	?
COCCn1c(-c2ccc(OC)cc2)cnc1SCC(=O)Nc1cc(C)on1	-70*	2	-8	-16%	-18%	i
SMILES	DRD3 antagonist	IL-1B inflam inh	DRD3 agonist	ATXN2 expr inh	a7 integrin act	S2 tox
CC(=O)Nc1nc(-c2ccccc2)nc(-c2ccccc2OC(C)=O)n1	3	-50*	3	4%	7%	i
COC(=O)[C@@H]1C[C@@]2(O)[C@H](O)[C@H](O)[C@H](O)C[C@H]2N1Cc1ccc(-c2ccccc2)cc1	9	-71*	26	1%	20%	i
COc1cc(/C=N/O)ccc1OCc1ccc(C(=O)O)cc1	28	6	-1	0.71µM*	-13%	i
CCOc1ccccc1CNC(=O)c1oc2ccc3c(c2c1C)C(=O)CC(C)(C)O3	·	·	10	·	·	·
COc1ccccc1NC1=NC(CO)(CO)CS1	-28	0	-4	·	-39%	i
Cc1ccc(C(=O)Oc2cc(C)n(C)c(=O)c2)cc1	91	3	35*	-17%	-14%	i
Cc1nnc(-c2ccc(Cl)cc2)nc1NCCN(C)C	-6	-11	-1	-2%[11.3 µM]	-25%	i
COc1cccc(CNC(=O)CCC2CCCN(C/C=C/c3ccccc3OC)C2)c1 (stereo not drawn)	-55*	?	-13	-23%	-10%	i
C[C@]12c3[nH]c4ccc(Cl)cc4c3CCN1C(=O)[C@@H](CC(=O)NCCN1CCOCC1)C[C@@H]2C(=O)N1CCOCC1	-9	10	4	9%	-13%	i
O=C(CCc1nc(-c2ccccc2Cl)no1)NCc1ccco1	-5	3	10	-3%	0%	i
CCCn1c(C)cc(C(=O)COc2ccc(C)nc2[N+](=O)[O-])c1C	9	18	3	21%	-18%	i
COc1ccc(/C=C/C(=O)O)cc1	13	5	-11	-7%	13%	i
Cc1cccc(C)c1NC(=O)CN(C)C(=O)c1ccccc1Cc1ccccc1	-5	1	-8	-1%	3%	i
COc1cc(/C=C2\SC(=S)N(CCC(=O)N3CCCCC3)C2=O)cc(OC)c1OC	3	-101*	13	?	-17%	?
Cc1ccc(C(=O)N2CCN(CCNC(=O)C(=O)Nc3ccc(Cl)cc3)CC2)cc1	-61*	?	-22	-28%	11%	i

High-throughput results (PubChem)
